# Compounds with a hit are over-represented: about 10% of the library has one in this group of screens.
# NS1 inh = qHTS Assay for Inhibitors of Influenza NS1 Protein Function | Potency, µM (highest dose often 46.1 µM), for inactives: top-dose activity, positive = more growth | 270,000 compounds, 0.4% hits | AID 2326, 2010; also: actives are rising curves; nearly all actives have a fitted effect of over 50% in size
#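 Compounds were scored for reversing the slow growth caused by influenza A NS1 in S. cerevisiae, measured by optical density at 600 nm. Assay medium contained 2% galactose at pH 6.0; NS1-free yeast of the same strain were the positive control.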
# Pf growth 48h = Primary qHTS for delayed death inhibitors of the malarial parasite plastid, 48 hour incubation. 310,000 compounds, 5.9% hits. Potency, µM (titrated, usually from 28.7 µM), for the others: at the highest dose activity change, negative = inhibition, usual class: inhibitors. AID 504832, 2011. P. falciparum luciferase growth in erythrocytes, 48 h; active = well fitted inhibition curve with a large enough effect; inconclusive = small, poorly fitted or top-dose-only effect, or another doubt; inactive = no such curve, though single readings can be large or run the other way; also: % is scaled to controls: 0 for no effect and ±100 for the full control effect
#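 Luminescence readout; reporter = integrated firefly luciferase in P. falciparum. RBC culture at 2% hematocrit, 0.1% parasitemia final, 37 C/5% CO2; decreased signal taken as growth inhibition.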
# Pf growth 96h = Primary qHTS for delayed death inhibitors of the malarial parasite plastid, 96 hour incubation; P. falciparum luciferase reporter growth, 96 h; AID 504834, 2011; 320,000 compounds, 6.9% hits; Potency, µM (top dose mostly 28.7 µM), for inactives: at the top dose activity change, negative = inhibition, actives largely listed as inhibitors; active = well fitted inhibition curve with a large enough effect; inconclusive = small, poorly fitted or top-dose-only effect, or another doubt; inactive = no such curve, though single readings can be large or run the other way; also: % is scaled to controls: 0 for no effect and ±100 for the full control effect
#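 Parasite growth measured via integrated firefly luciferase reporter in P. falciparum. Infected erythrocytes at 2% hematocrit, 0.05% parasitemia final were treated 96 hours at 37 C under 5% CO2, and luminescence was read.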
# SARS PLP yeast = qHTS of Yeast-based Assay for SARS-CoV PLP; Potency, µM (top dose mostly 32.9 µM), inactives show at the highest dose activity, positive = growth rescue, hits mostly activators; AID 485353, 2010; S. cerevisiae expressing SARS-CoV PLpro, growth rescue; 330,000 compounds, 0.19% hits; also: 0% is about no effect; nearly all actives have a fitted effect of over 55% in size
# Active calls of the source: *; ? = inconclusive; . = no result shown. Unless noted, calls follow the shape of the full dose curve. Potency is read from the fitted curve at half-maximal effect.
SMILES,NS1 inh,Pf growth 48h,Pf growth 96h,SARS PLP yeast
CN(CC(=O)NC(=O)NC1CCCCC1)CC(=O)Nc1ccc(Cl)cc1,.,?,4.1µM*,-8%
COc1ccccc1N1CCN(C(c2ccccc2)c2nnnn2CCc2ccccc2)CC1 (stereo unspecified),-1%,10µM*,-6%,-19%
Cc1ccc(NC(=S)NC(=O)c2ccc(Br)o2)c(C)c1,4%,30%,13µM*,0%
Nc1cc(=O)[nH]c(SCC(=O)c2ccc(F)cc2)n1,5%,.,?,-2%
COC(=O)c1c(NC(=O)c2ccccc2)sc(C(N)=O)c1C,0%,14%,-9%,1%
O=C(/C=C/c1cccc(Cl)c1)N1CCC(Cc2ccccc2)CC1,-33%,33%,-10%,-22%
O=C(Nc1ccccc1)C1=C[C@H](c2ccccc2)C[C@H](OCc2ccc(CO)cc2)O1,-4%,?,?,-2%
Cc1ccc(C)c(NC(=O)NCc2ccc(Cl)cc2)c1,-1%,.,.,.
CS(=O)(=O)N(CC(=O)N1CCN(Cc2ccc3c(c2)OCO3)CC1)Cc1ccc(Cl)cc1,-15%,.,1.9µM*,8%
COC(=O)C1=C(c2ccc(F)cc2OCc2ccccc2)C[C@@H]2CC[C@H]1N2C(=O)NCC1CC1,.,10µM*,?,1%
COC(=O)[C@]1(Cc2ccccc2)N[C@H](CN(C)C(=O)c2ccccc2)[C@@H]2C(=O)N(Cc3ccccc3)C(=O)[C@@H]21,.,.,.,-4%
Cc1ccccc1CC1(CO)CCCN(C(=O)c2ccccc2N(C)C)C1 (stereo unspecified),-7%,?,0.93µM*,-1%
CCCN1CCC[C@@H]2Cc3n[nH]cc3C[C@H]21,-11%,.,.,.
C=CCn1c(SCc2nc3ccccc3[nH]2)nnc1-c1ccccn1,-1%,-8%,10µM*,-10%
O=C(NCc1cccnc1)C1CC(c2ccc(Cl)c(Cl)c2)=NO1 (stereo unspecified),-9%,2%,?,1%
CCn1c(SCC(=O)c2ccccc2)nc2sc3c(c2c1=O)CCN(C)C3,6%,?,2.9µM*,1%
O=C(CCN1CCOCC1)NNC(=O)Nc1cccc(C(F)(F)F)c1,-1%,5%,10µM*,3%
CCC(CO)Oc1cc(NCc2ccccc2)c2ncn(C(C)C)c2c1 (stereo unspecified),.,.,.,8%
CCOC(=O)C(Cc1ccccc1)C(=O)NCc1ccccc1 (stereo unspecified),-12%,21%,3.3µM*,-2%
CN(Cc1ccccc1N1CCCC1)C(=O)c1cc2cc(Cl)ccc2o1,.,?,?,-1%
Cc1[nH]n(-c2ccccc2)c(=O)c1N=Nc1c(O)cc(S(=O)(=O)N(C)C)c2ccccc12,.,3.3µM*,4.1µM*,4%
CCCCc1n[nH]c(=S)n1Cc1ccc(Cl)cc1,.,-7%,42%,19%
CC[n+]1c(/C=C/c2ccc(OC(C)=O)c(OC)c2)ccc2ccccc21,4%,?,?,-1%
COc1ccc(CNC(=O)Nc2cccc(Cl)c2)cc1,1%,71%,10µM*,5%
COc1ccc2nc(N(Cc3ccccc3)C(=O)CCNC(C)=O)sc2c1,1%,60%,-2%,-5%
SMILES,NS1 inh,Pf growth 48h,Pf growth 96h,SARS PLP yeast
CCOC(=O)c1c(NC(=O)C2c3ccccc3Oc3ccccc32)sc(C(=O)N(CC)CC)c1C,22%,1.5µM*,0.93µM*,11%
O=C(COC(=O)C1CCCC1)Nc1ncc(Cl)cc1Cl,.,10%,30%,-7%
COC(=O)C1=C(c2ccc(F)cc2OCc2ccccc2)C[C@@H]2CC[C@H]1N2C(=O)NCCO,.,?,?,0%
CCNC(=O)N1CCC(n2nccc2NC(=O)CCCc2ccccc2)CC1,-2%,1%,13µM*,-3%
CCC(C)NC(=O)c1nc2c(nnn2Cc2ccccc2Cl)c(=O)[nH]1 (stereo unspecified),1%,2%,17%,1%
CCC(C(=O)Nc1ccncc1)c1ccccc1 (stereo unspecified),2%,4.7µM*,26%,-24%
C#CC[N+](CC)(CC)CC#Cc1cccc(Cl)c1,18%,10µM*,?,-2%
CCN1C(=O)[C@@H]2[C@@H](c3ccc(-c4ccc(Cl)c(Cl)c4)cc3)N3CCCC[C@@]3(C(=O)OC)[C@@H]2C1=O,.,0%,?,0%
O=C(CSc1nc(Nc2ccccc2)nc(N2CCOCC2)n1)Nc1ccc([N+](=O)[O-])cc1,1%,12µM*,.,3%
CC1CC(=O)c2cnc(NCC3CCCO3)nc2C1 (stereo unspecified),1%,28%,9.3µM*,-2%
COc1cccc(NC(=O)CCN2C(=O)c3ccccc3Sc3ncccc32)c1,9%,-16%,2.9µM*,-5%
C=C(C)COc1ccc2c(C)c(CC(=O)N3C[C@H]4C[C@@H](C3)c3cccc(=O)n3C4)c(=O)oc2c1C,-1%,?,12µM*,-7%
Cc1nc(Nc2ccc(Cl)c(Cl)c2)sc1C(=O)Nc1ccccc1,3%,?,?,-84%
CCOC(=O)CSc1nc2c(sc(=S)n2-c2ccccc2)c(=O)n1-c1ccc(OC)cc1OC,?,10µM*,11%,-1%
C=CCN1CCN(C(c2cccc(OC)c2OC)c2nnnn2CCC(C)C)CC1 (stereo unspecified),.,7.4µM*,10%,-1%
CC1CC2(O)c3no[n+]([O-])c3CCC2N1O (stereo unspecified),3%,13%,10µM*,1%
CCN1CCN(c2c(C=O)c(Cl)nc3ccc(OC)cc23)CC1,-11%,-12%,?,0%
CC(C)C(=O)OCC(=O)[C@@]12OC(C3CCCCC3)O[C@@H]1CC1C3CCC4=CC(=O)C=C[C@]4(C)C3[C@@H](O)C[C@@]12C (stereo partly specified),.,0.67µM*,0.76µM*,.
Cc1cc(C(=O)N2CCN(S(=O)(=O)c3ccc(C)c(C)c3)CC2)no1,.,0%,-12%,5%
CC(Cc1ccccc1)NC(=O)CCCN1C(=O)c2ccccc2C1=O (stereo unspecified),-2%,38%,?,1%
Clc1ccc(C(Cn2ccnc2)OCc2c(Cl)cccc2Cl)c(Cl)c1 (stereo unspecified),.,2.3µM*,2.9µM*,.
CC1(C)Cc2nc3nc(SCC(=O)NCc4ccccc4)n(-c4ccccc4)c(=O)c3cc2CO1,-11%,-15%,?,1%
COc1ccc(CNCCc2ccc(Cl)cc2Cl)cc1,8%,7%,5.9µM*,-1%
CN(CC(=O)O)Cc1c(O)c(Cl)cc(Cl)c1Cl,-3%,.,.,.

# From PubChem
